The values that follow come from PubChem BioAssay (EPA / NIEHS).

The structures appear in SMILES notation. Inconclusive results are not listed. The source made the active and inactive calls. Rule for the calls, unless noted: active = hit-call score of the fitted dose curve at least 0.9, where 1 is the maximum; inactive = score below 0.9.

Assay [1] addresses Transcriptional activator Myb (Homo sapiens) (UniProt P10242). Put plainly: ATG_Myb_CIS: Attagene CIS-FACTORIAL HepG2 Assay for human Myeloblastosis (Myb) Proto-Oncogene Transcription Factor (AID 2282986). As to conditions: HepG2 Attagene CIS-FACTORIAL Myb reporter transcription; actives raise or lower the signal. The procedure, abridged:
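Transiently transfected HepG2 cells, treated 24 h. Reporter mRNA quantified by RT-PCR/capillary electrophoresis; bidirectional fit relative to DMSO.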

Assay [2] has as its target Nuclear respiratory factor 1 (Homo sapiens) (UniProt Q16656). In words: ATG_NRF1_CIS: Attagene CIS-FACTORIAL HepG2 Assay for human Nuclear Respiratory Factor 1 (NRF1) Orphan Gene (AID 2282987). As to conditions: HepG2 NRF1 cis-element reporter, Attagene multiplex; actives raise or lower the signal. Summed up:
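Cells (HepG2, transient MRTU transfection) are exposed to compound for 24 h, then RNA isolated and reporter mRNA amplified and fluorescently labelled. Fragments are separated by capillary electrophoresis; signal change is fitted bidirectionally relative to DMSO.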

A short description of assay [3]: ATG_NFI_CIS: Attagene CIS-FACTORIAL HepG2 Assay for human Nuclear Factor I (NFI) (AID 2282989). As to conditions: HepG2 cis-regulatory reporter, NFI response element transcription; actives raise or lower the signal. Summed up: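 Cells: human liver HepG2, transiently transfected with promoter-regulated reporter transcription units. Exposure 24 h. Detection: fluorescent RT-PCR products separated by capillary electrophoresis, normalised to DMSO negative control.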

The target in assay [4] is Myc proto-oncogene protein (Homo sapiens) (UniProt P01106). In words: ATG_Myc_CIS: Attagene CIS-FACTORIAL HepG2 Assay for human Myelocytomatosis (Myc) Proto-Oncogene Transcription Factor (AID 2282990). As to conditions: HepG2, Attagene cis-reporter transcription factor activity; actives raise or lower the signal. Summed up:
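Multiplexed cis-reporter transcription in HepG2 cells after 24 h chemical treatment. Reporter mRNA measured by RT-PCR and capillary electrophoresis fluorescence; activity fitted bidirectionally against DMSO control.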

The nature of assay [5]: ATG_NRF2_ARE_CIS: Attagene CIS-FACTORIAL HepG2 Assay for human Nuclear Factor Erythroid 2 Related Factor 2 (NFR2) response to Antioxidant Response Elements (ARE) (AID 2282992). As to conditions: HepG2 Attagene ARE/NRF2 reporter, transcription factor activity; actives raise or lower the signal. Summed up:
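Readout: reporter mRNA quantified by RT-PCR plus FAM-labelled primer extension, HpaI digestion and capillary electrophoresis, 24 h after dosing transfected HepG2 cells. Gain or loss of signal is fitted bidirectionally against DMSO baseline.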

The nature of assay [6]: ATG_Oct_MLP_CIS: Attagene CIS-FACTORIAL HepG2 Assay for human Octamer-Binding Transcription Factor (Oct) (AID 2282993). The note with it: HepG2 Attagene cis-factorial Oct reporter, mRNA; actives raise or lower the signal. The procedure, abridged:
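HepG2, transient MRTU transfection, cis promoter elements; 24 h dosing; RT-PCR/CE fluorescence read-out of reporter mRNA; fit both directions vs DMSO.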

Assay [7] concerns the target Cellular tumor antigen p53 (Homo sapiens) (UniProt P04637). In words: ATG_p53_CIS: Attagene CIS-FACTORIAL HepG2 Assay for human p53 Transcription Factor (AID 2282994). As to conditions: HepG2 p53 cis-element reporter, Attagene mRNA; actives raise or lower the signal. The procedure, abridged:
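Read-out: reporter mRNA by RT-PCR plus capillary electrophoresis with fluorescence detection. Human HepG2 liver cells carried transfected multi-reporter cis-element constructs, dosed 24 h. Gain or loss of signal fitted bidirectionally against DMSO control.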

A short description of assay [8]: BSK_3C_TissueFactor: BioMAP Diversity Plus: 3C Assay for Tissue Factor Biomarker Activity (AID 2282997). The note with it: BioMAP 3C HUVEC, tissue factor biomarker readout; actives raise or lower the signal. Summed up:
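After a 24 h chemical exposure of primary human umbilical vein endothelial cells, Tissue Factor levels were quantified by ELISA.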

Assay [9] in a line: BSK_3C_uPAR: BioMAP Diversity Plus: 3C Assay for Urokinase-type plasminogen activator receptor (uPAR) Biomarker Activity (AID 2282998). The note with it: BioMAP 3C HUVEC, uPAR biomarker ELISA; actives raise or lower the signal. The procedure, abridged:
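A multiplexed primary-cell system built on human umbilical vein endothelium was used, with chemical present for 24 h before reading. Cell-surface uPAR was detected by ELISA; signal change in either direction counted against DMSO.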

Assay [10] is described as follows: BSK_3C_VCAM1: BioMAP Diversity Plus: 3C Assay for Vascular cell adhesion molecule 1 (VCAM1) Biomarker Activity (AID 2282999). The note with it: BioMAP 3C HUVEC, VCAM1 ELISA, cytokine-stimulated; actives raise or lower the signal. Summed up:
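Vascular primary endothelium (human umbilical vein) was exposed to chemicals and assayed 24 h later. VCAM-1 levels came from ELISA, with DMSO serving as baseline for bidirectional fitting.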

Assay [11] in a line: BSK_4H_Eotaxin3: BioMAP Diversity Plus: 4H Assay for Eotaxin 3 Biomarker Activity (AID 2283000).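 Note: CCL26 protein level quantified by ELISA in parallel with SRB cytotoxicity check.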 The note with it: primary human endothelial cells (HUVEC); actives raise or lower the signal. The procedure, abridged: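 Chemicals were added to human umbilical vein endothelium cultures, and Eotaxin-3 was quantified by ELISA at 24 h. Values were derived by bidirectional fitting with DMSO serving as negative control and activity baseline.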

Read-out in assay [12]: Intercellular Adhesion Molecule 1 (ICAM1), ICAM1 (gene 3383)
Put plainly: BSK_3C_ICAM1: BioMAP Diversity Plus: 3C Assay for Intercellular Adhesion Molecule 1 (ICAM1) Biomarker Activity (AID 2283003). The note with it: primary human endothelial cells (HUVEC); actives raise or lower the signal. The procedure, abridged: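 ELISA read-out of ICAM-1; HUVEC (primary human), 3C system, 24 h post-dosing; bidirectional fit vs DMSO baseline.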

Assay [13] is described as follows: BSK_3C_Proliferation: Cell Proliferation Assessment in the BioMAP Diversity Plus: 3C Assay (AID 2283006).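 For AC50: potency may reflect either rise or fall in cell number versus DMSO.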 As to conditions: primary human endothelial cells (HUVEC). Summed up:
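HUVEC, sub-confluent; 48 h chemical exposure; 10% TCA fix, 0.1% SRB stain, A560 total protein. Gain or loss of signal fitted both directions vs DMSO control.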

Assay [14] deals with Peroxisome proliferator-activated receptor gamma (Homo sapiens) (UniProt P37231). In words: ATG_PPARg_TRANS: Attagene TRANS-FACTORIAL HepG2 Assay for human Peroxisome Proliferator-activated Receptor-gamma (PPARg) (AID 2283007; active = hit-call score of the fitted dose curve at least 0.9, where 1 is the maximum). The procedure, abridged: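 Gain-of-signal endpoint relative to DMSO, derived from reporter mRNA levels quantified by RT-PCR and capillary electrophoresis. Cells were HepG2 transiently expressing a chimeric NR-Gal4 construct with GAL4-UAS reporters, exposed to chemicals for 24 h.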

For assay [15], the target named is Nuclear receptor subfamily 1 group I member 2 (Homo sapiens) (UniProt O75469). Put plainly: ATG_PXR_TRANS: Attagene TRANS-FACTORIAL HepG2 Assay for human Pregnane X Receptor (PXR) (AID 2283008; active = hit-call score of the fitted dose curve at least 0.9, where 1 is the maximum). The procedure, abridged: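 Trans-factorial format: exogenous NR-Gal4 fusion activity, not endogenous factor, in transfected human HepG2 liver cells. After 24 h dosing, RNA isolated, reverse-transcribed, amplified and resolved by capillary electrophoresis; induction scored versus DMSO.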

Assay [16] in a line: ATG_NF_kB_CIS: Attagene CIS-FACTORIAL HepG2 Assay for human Nuclear Factor Kappa B (NF-kB) (AID 2282991). As to conditions: HepG2 Attagene cis-factorial NF-kB reporter mRNA; actives raise or lower the signal. The procedure, abridged:
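Measures mRNA induction of an NF-kB-responsive cis-element reporter in HepG2 cells transfected with multiple reporter units, sampled 24 h post-dosing; quantified by fluorescence after RT-PCR and capillary electrophoresis, fitted for activation or inhibition against DMSO.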

For assay [17], the target named is human Peroxisome Proliferator-activated Receptor delta (PPARd), PPARD (gene 5467) (UniProt Q03181). Put plainly: ATG_PPARd_TRANS: Attagene TRANS-FACTORIAL HepG2 Assay for human Peroxisome Proliferator-activated Receptor delta (PPARd) (AID 2283002; active = hit-call score of the fitted dose curve at least 0.9, where 1 is the maximum). Summed up:
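Multiplexed trans-activation format: HepG2 liver cells expressing exogenous NR-Gal4 chimeras and GAL4-UAS reporters were exposed for 24 h. Reporter mRNA was detected by RT-PCR with capillary electrophoresis fluorescence; activity fitted as gain of signal relative to DMSO.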

For assay [18], the target named is human Retinoic Acid Receptor beta (RARb), RARB (gene 5915) (UniProt P10826). Put plainly: ATG_RARb_TRANS: Attagene TRANS-FACTORIAL HepG2 Assay for human Retinoic Acid Receptor beta (AID 2283004; active = hit-call score of the fitted dose curve at least 0.9, where 1 is the maximum). The procedure, abridged:
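Transient transfection of HepG2 with multiple reporter units → chemical dosing, 24 h → total RNA isolation → RT with oligo(dT) → reporter-specific PCR, 6-FAM primer extension, HpaI digest → capillary electrophoresis. Positive direction vs DMSO control.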

Sequence of Transcriptional activator Myb (Homo sapiens) (P10242 whole entry, looked up): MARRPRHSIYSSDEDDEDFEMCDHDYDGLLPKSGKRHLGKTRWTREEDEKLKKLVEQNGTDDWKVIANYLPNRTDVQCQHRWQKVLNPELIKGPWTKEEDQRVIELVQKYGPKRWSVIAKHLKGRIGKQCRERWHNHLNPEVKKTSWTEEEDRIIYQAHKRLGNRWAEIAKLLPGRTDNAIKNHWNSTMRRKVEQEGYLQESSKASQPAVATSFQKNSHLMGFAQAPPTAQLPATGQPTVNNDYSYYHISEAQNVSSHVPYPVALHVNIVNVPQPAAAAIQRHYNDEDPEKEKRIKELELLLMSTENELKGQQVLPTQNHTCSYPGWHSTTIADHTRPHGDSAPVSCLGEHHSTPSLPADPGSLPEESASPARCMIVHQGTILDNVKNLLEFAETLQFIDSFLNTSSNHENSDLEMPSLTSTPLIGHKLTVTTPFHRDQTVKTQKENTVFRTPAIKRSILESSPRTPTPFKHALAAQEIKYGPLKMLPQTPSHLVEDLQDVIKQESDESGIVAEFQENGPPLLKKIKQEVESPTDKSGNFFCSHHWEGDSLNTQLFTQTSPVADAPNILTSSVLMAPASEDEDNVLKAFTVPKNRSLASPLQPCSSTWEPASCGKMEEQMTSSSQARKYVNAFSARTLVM
Sequence of Peroxisome proliferator-activated receptor gamma (Homo sapiens) (P37231 whole entry, looked up, the tested form may be a part): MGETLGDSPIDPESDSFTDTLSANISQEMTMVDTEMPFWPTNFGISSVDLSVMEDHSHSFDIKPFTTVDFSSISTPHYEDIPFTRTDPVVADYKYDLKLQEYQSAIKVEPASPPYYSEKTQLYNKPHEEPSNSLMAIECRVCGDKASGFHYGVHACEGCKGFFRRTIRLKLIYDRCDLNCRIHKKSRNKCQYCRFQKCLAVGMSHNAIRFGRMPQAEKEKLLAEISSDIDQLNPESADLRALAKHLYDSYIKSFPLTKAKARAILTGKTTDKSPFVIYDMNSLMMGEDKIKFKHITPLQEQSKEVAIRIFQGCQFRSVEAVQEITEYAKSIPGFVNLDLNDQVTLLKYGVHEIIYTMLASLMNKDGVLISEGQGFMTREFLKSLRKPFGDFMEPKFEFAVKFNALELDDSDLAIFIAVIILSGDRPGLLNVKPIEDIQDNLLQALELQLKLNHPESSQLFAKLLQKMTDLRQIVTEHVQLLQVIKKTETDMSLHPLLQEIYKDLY
Sequence of Nuclear respiratory factor 1 (Homo sapiens) (Q16656 whole entry, looked up, the tested form may be a part): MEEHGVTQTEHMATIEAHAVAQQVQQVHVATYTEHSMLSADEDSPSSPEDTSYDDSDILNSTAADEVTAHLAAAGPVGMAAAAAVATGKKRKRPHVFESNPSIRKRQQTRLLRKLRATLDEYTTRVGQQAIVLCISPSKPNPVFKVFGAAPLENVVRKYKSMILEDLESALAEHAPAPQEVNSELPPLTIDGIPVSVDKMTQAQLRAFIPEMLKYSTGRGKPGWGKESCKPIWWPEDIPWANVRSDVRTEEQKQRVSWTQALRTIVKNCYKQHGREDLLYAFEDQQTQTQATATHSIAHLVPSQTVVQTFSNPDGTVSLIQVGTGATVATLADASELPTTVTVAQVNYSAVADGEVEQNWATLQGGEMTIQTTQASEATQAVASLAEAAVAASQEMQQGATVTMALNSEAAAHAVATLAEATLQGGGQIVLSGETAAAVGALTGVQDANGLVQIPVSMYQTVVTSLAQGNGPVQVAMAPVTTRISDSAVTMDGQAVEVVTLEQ
Sequence of Myc proto-oncogene protein (Homo sapiens) (P01106 whole entry, looked up): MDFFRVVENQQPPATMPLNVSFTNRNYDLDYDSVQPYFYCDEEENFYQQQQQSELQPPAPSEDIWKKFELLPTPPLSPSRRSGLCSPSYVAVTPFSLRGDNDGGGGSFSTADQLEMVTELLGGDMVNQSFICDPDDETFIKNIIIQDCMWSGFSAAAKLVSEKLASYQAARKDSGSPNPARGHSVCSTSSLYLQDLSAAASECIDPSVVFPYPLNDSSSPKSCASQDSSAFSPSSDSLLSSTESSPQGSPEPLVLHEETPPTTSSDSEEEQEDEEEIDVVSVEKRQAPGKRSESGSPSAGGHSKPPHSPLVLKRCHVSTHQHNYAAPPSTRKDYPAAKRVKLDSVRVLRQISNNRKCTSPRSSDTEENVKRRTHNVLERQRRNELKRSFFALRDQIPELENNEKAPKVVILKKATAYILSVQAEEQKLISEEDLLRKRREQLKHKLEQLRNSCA
Sequence of Cellular tumor antigen p53 (Homo sapiens) (P04637 whole entry, looked up): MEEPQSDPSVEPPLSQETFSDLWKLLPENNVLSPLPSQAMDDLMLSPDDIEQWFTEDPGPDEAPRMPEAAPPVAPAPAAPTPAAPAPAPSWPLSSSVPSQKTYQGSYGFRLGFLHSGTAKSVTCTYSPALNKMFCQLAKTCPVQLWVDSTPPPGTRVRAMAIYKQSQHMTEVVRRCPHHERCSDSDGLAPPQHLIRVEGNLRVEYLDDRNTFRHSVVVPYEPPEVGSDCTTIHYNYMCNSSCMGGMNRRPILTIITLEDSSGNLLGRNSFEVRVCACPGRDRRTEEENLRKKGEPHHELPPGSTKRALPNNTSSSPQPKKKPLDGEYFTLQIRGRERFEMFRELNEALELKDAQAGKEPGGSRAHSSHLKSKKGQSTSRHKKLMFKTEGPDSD
Sequence of Nuclear receptor subfamily 1 group I member 2 (Homo sapiens) (O75469 whole entry, looked up, the tested form may be a part): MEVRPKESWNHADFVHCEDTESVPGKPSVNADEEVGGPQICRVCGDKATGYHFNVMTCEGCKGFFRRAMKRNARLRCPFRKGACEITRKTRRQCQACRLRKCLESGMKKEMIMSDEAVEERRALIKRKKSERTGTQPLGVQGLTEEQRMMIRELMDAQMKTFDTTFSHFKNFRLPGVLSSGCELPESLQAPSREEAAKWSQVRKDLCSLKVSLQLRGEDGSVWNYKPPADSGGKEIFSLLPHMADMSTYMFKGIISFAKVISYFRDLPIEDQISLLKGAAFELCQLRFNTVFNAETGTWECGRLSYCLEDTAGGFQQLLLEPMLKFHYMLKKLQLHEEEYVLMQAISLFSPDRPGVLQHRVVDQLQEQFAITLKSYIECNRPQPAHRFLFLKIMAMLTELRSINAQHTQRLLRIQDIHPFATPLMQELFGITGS
Sequence of human Peroxisome Proliferator-activated Receptor delta (PPARd), PPARD (gene 5467) (Q03181 whole entry, looked up, the tested form may be a part): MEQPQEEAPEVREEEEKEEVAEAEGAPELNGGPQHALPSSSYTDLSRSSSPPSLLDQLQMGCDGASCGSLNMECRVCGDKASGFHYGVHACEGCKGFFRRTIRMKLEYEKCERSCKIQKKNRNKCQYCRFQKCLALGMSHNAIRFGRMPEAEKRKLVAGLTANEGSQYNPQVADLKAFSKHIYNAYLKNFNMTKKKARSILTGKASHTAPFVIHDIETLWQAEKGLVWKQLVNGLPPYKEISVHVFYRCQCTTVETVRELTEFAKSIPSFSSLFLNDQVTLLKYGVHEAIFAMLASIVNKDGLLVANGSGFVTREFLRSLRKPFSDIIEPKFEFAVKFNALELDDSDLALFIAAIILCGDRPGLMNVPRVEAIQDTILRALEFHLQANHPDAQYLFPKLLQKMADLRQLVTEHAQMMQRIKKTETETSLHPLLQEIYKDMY
Sequence of human Retinoic Acid Receptor beta (RARb), RARB (gene 5915) (P10826 whole entry, looked up): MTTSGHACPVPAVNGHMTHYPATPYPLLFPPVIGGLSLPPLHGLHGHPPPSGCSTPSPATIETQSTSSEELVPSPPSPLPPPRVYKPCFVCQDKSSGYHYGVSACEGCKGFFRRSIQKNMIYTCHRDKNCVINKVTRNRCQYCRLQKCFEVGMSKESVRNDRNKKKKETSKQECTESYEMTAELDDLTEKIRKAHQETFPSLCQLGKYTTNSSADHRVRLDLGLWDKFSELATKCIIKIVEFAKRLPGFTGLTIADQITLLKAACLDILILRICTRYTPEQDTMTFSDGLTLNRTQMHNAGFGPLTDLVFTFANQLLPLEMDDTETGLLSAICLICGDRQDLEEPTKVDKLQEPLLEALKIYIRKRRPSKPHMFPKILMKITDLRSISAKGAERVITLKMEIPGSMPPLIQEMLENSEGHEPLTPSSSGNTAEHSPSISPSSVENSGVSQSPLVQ

`Nc1ccc(Cl)cc1`: the call in [1], in assay [2], in assay [3], in assay [4], in [5] and in assay [6] was inactive. Further, the outcome in assay [7], in assay [8], in assay [9], in [10], in [11] and in [12] was inactive. The outcome in [14] and in [15] was inactive. Also, the AC50 (commonly the concentration giving half of the maximal activity seen) in assay [13] was 13.2 µM (active).

In the case of `CC(Cl)(Cl)C(=O)O`, the molecule was called inactive in assay [1], in assay [2], in assay [3], in assay [4], in assay [5] and in assay [6]. Moreover, the outcome in assay [8], in assay [9], in assay [10], in assay [11], in assay [12] and in assay [13] was inactive. The result in [14] and in [15] was inactive.

`OCC(F)(F)OC(F)(F)C(F)(F)OC(F)(F)CO`: the result in assay [1], in assay [2], in [3], in [4], in assay [16] and in assay [5] was inactive. In addition, the outcome in [6], in [8], in [9], in assay [10], in [11] and in assay [17] was inactive. Moreover, the result in assay [12], in assay [18], in assay [13] and in [14] was inactive.

`CC(Cc1ccc(OCC(=O)O)cc1)NCC(O)c1csc(C(F)(F)F)n1` (centres undefined): the outcome in assay [1], in assay [2], in [3], in assay [4], in assay [5] and in [6] was inactive. Besides, the call in [7], in assay [8], in assay [9], in assay [10], in assay [11] and in [12] was inactive. In addition, the outcome in assay [13] and in assay [14] was inactive.
